Records with an inconclusive call do not appear. Activity calls are given as the source filed them. Unless noted, calls come from the whole dose curve; as a rule, active = well fitted curve in the direction sought with a large enough effect; inconclusive = small, poorly fitted or top-dose-only effect, or another doubt; inactive = no such curve, though single readings can be large; an effect the other way counts as inactive or inconclusive.
Assays:
[1] = target: Lysosomal acid glucosylceramidase (Homo sapiens) (UniProt P04062); assay: Glucocerebrosidase-p2 (AID 348; in the data active = potency below about 10 µM; note: potency is the fitted concentration of half-maximal effect); conditions: purified GBA, blue fluorogenic substrate, 40 min
Outline: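 Normal human glucocerebrosidase (0.2 nM) with blue fluorogenic substrate (80 uM final) in citrate/phosphate pH 5.9 with 10mM sodium taurocholate, 0.01% tween-20; 40 min RT, NaOH/glycine stop; fluorescence Ex 365/Em 440; AC50 from a titration from 0.6 nM upwards.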

[2] = AP1 Signaling Pathway (AID 357; active = well fitted curve in either direction with a large enough effect, not every such curve was filed as active;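 note: ME-180 reporter cells stimulated with EGF at its EC50 level; % is set by controls: 0 for no effect and ±100 for the full control effect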); conditions: ME-180 AP-1-bla reporter, EGF-induced, beta-lactamase ratio, 5 h; at 7.69 µM (top of the series) unless noted
Outline: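 Cells are seeded overnight, exposed to compound titrations and an EC50 level of EGF for 5 hours at 37 °C, then loaded with CCF4 dye for 2.5 hours. Beta-lactamase activity under the AP-1 element is read as a blue/green ratio.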

[3] = target: Cytochrome P450 1A2 (Homo sapiens) (UniProt P05177); assay: p450-cyp1a2 (AID 410; calls by dose curve; note: potency is the fitted concentration of half-maximal effect;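 for activity change, negative = inhibition: -100% = full effect of reference inhibitor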); conditions: recombinant CYP1A2, luciferin-ME demethylation, luminescence; series mostly up to 57 µM
Outline: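 Read-out is luminescence from luciferin produced by CYP1A2 demethylation of Luciferin-ME (100uM, at Km). Detection reagent stopped the 60 min NADPH-dependent reaction; signals were normalized to 57 uM furafylline.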

[4] = NFAT Signaling Pathway (AID 444; active = well fitted curve in either direction with a large enough effect, not every such curve was filed as active;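 note: carbachol stimulus at about its EC50 of 1 µM final; % is set by controls: 0 for no effect and ±100 for the full control effect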); conditions: Jurkat NFAT-bla M1, carbachol, beta-lactamase ratio, 5 h; at 7.69 µM (top of the series) unless noted
Outline: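 Read-out: CCF4 FRET ratio (460 nm/530 nm) after 1 h RT dye loading, used for %activity and AC50 from titration series. Cells: Jurkat NFAT-β-lactamase/M1 line, treated with compound plus 1 uM carbachol for 5 h, 37 °C.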

[5] = Stat Signaling Pathway (AID 446; active = well fitted curve in either direction with a large enough effect, not every such curve was filed as active;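 note: ME-180 cervical cancer cells given 40 pM IL-6 alongside compound; SIE-controlled beta-lactamase reporter measured as 460/530 nm FRET emission ratio; % is set by controls: 0 for no effect and ±100 for the full control effect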); conditions: ME-180 (cervical carcinoma) SIE beta-lactamase reporter, IL-6 stimulated, 5 h; at 7.69 µM (top of the series) unless noted
Outline: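 FRET read-out (405 nm excitation, 460/530 nm emission) of a beta-lactamase reporter under a STAT-inducible element in ME-180 cervical carcinoma cells. Cells with compound receive 40 pM IL-6 for 5 h. Values are normalised to AC90 stimulation and AC90 JAK-inhibitor controls.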

[6] = target: Mitogen-activated protein kinase 10 (Mus musculus) (UniProt Q61831); assay: JNK3 AlphaScreen Assay (AID 530; active = well fitted curve in either direction with a large enough effect, not every such curve was filed as active;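 note: kinase came from lysate of stimulated human HepG2 cells; signal reports phosphorylation of biotinylated GST-cJun 1-79 at Ser73 with 10 µM ATP; % is set by controls: 0 for no effect and ±100 for the full control effect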); conditions: JNK3 lysate, c-Jun phosphorylation; series mostly up to 57.1 µM
Outline: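 Kinase buffer: 20 mM Tris-HCl pH 7.6, 10 mM MgCl2, 1 mM DTT, 0.1 mM Na3VO4, 0.01% Tween-20; ATP 10 uM. Substrate biotin-GST-cJun(1-79), enzyme from activated HepG2 lysates. Detection by Ser73 phospho-antibody AlphaScreen.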

[7] = target: 3',5'-cyclic-AMP phosphodiesterase 4B (Homo sapiens) (UniProt Q07343); assay: qHTS Assay for Inhibitors of PDE-IV (AID 607; active = well fitted activation curve with a large enough effect in the main read-out, with a control signal flat, not every such curve was filed as active; note: % of control where 0% means no effect); conditions: HEK293 ACTOne CNG channel cells, membrane potential fluorescence; series mostly up to 22.9 µM
Outline: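 Cell-based read-out of cAMP via a modified cyclic nucleotide-gated channel and membrane potential dye (535/590 nm) in HEK293 cells expressing PDE4 endogenously. Compounds tested up to 22.9 uM final; 100 uM RO 20-1724 reference.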

[8] = qHTS Assay for Lipid Storage Modulators (AID 1519; calls by dose curve); conditions: Drosophila S3 cells, BODIPY lipid droplet/cell ratio, laser cytometry, cells loaded with oleic acid; for activity change, negative = inhibition: at 57.5 µM (top of the series)
Outline: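 Cells seeded at 5,000 per well were treated with compounds over a concentration series and loaded with oleic acid (400 uM, as added). Lipid droplet fluorescence (488 nm excitation, 500-530 nm channel) was read by laser-scanning cytometry and normalized to 20 uM Triacsin C.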

[9] = Primary qHTS for small molecule stabilizers of the endoplasmic reticulum resident proteome: Secreted ER Calcium Modulated Protein (SERCaMP) assay (AID 1508630); conditions: SH-SY5Y GLuc-SERCaMP (Gaussia luciferase released on ER calcium loss) secretion, thapsigargin, luminescence; series mostly up to 38.4 µM; note: % is set by controls: 0 for no effect and ±100 for the full control effect
Outline: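 The SH-SY5Y reporter protocol was run at 3 concentrations up to 38.3 uM (primary) or 11 concentrations (follow-up): 16 h compound, 100 nM thapsigargin for 4 h, then extracellular luciferase luminescence.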

[10] = target: Glucocorticoid receptor (Homo sapiens) (UniProt P04150); assay: GR-GFP Redistribution (AID 450;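 active = compounds whose dose series gives a full or clear partial fitted curve of increased nuclear translocation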; note: potency is the fitted concentration of half-maximal effect); conditions: U2OS GR-GFP nuclear translocation, laser cytometry, 2 h
[11] = target: Cytochrome P450 3A4 (Homo sapiens) (UniProt P08684); assay: qHTS Assay for Activators of Cytochrome P450 3A4 (AID 885); conditions: recombinant CYP3A4, Luciferin-PPXE luminescence, 60 min; series mostly up to 57.1 µM; note: nearly all actives have a fitted effect of over 65% in size
Outline: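 Luminescent readout of luciferin formed from 25 uM Luciferin-PPXE (KM level) by 20 nM CYP3A4 in 200 mM KPO4, with 60 min NADPH-driven reaction at room temperature after 10 min compound exposure. Ketoconazole (57 uM) defined 100% inhibition.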

[12] = target: Cytochrome P450 2D6 (Homo sapiens) (UniProt P10635); assay: qHTS Assay for Inhibitors and Substrates of Cytochrome P450 2D6 (AID 891); conditions: recombinant CYP2D6, luciferin-ME EGE luminescence; series mostly up to 57.1 µM; note: potency is the fitted concentration of half-maximal effect; nearly all actives have a fitted effect of over 60% in size
Outline: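 Luminescent read-out of luciferin formed by 5 nM human CYP2D6 demethylating 30 uM Luciferin-ME EGE (Km level) over 60 min at room temperature after NADPH regeneration addition. Data normalized to full inhibition by 1.43 uM quinidine.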

[13] = Confirmation and Secondary Assay for Modulators of Hemoglobin Beta Chain Splicing at IVS2 654 locus (AID 910); conditions: HeLa EGFP-654 splicing reporter, GFP fluorescence, 48 h; series mostly up to 38.3 µM;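 note: HeLa cells stably carrying EGFP split by mutant beta-globin IVS2-654 intron; per-well total GFP intensity by laser scanning cytometry after 2-day treatment; % of control where 0% means no effect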
Outline: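 Readout: per-well total peak green fluorescence (488 nm ex, 500–520 nm em) from objects 5–250 µm, reflecting correct splicing of an EGFP-654 reporter. Compounds were applied for 2 days at 37 °C to overnight-plated HeLa EGFP-654 cells; controls were DMSO and 500 nM IVS2-654 PNA.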

[14] = Confirmation and Secondary Assay for Modulators of Hemoglobin Beta Chain Splicing at IVS2 705 locus (AID 930); conditions: HeLa EGFP-705 splicing reporter, GFP fluorescence, 48 h; series mostly up to 38.3 µM;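 note: HeLa cells stably expressing the EGFP-705 splicing reporter; % of control where 0% means no effect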
Outline: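 HeLa cells stably carrying EGFP interrupted by mutant beta-globin IVS2-705 intron (CMV-driven) were seeded at 500 cells/well, treated next day with compound for 2 days at 37C; corrected splicing restores EGFP, read as total peak GFP intensity per well.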

[15] = target: Ubiquitin carboxyl-terminal hydrolase 1 (Homo sapiens) (UniProt O94782); assay: Inhibitors of USP1/UAF1: Pilot qHTS (AID 504865); conditions: purified USP1/UAF1, Ub-rhodamine cleavage fluorescence; series mostly up to 54.9 µM;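 note: rhodamine fluorescence freed from ubiquitin-rhodamine substrate followed over time; top concentration of the series differs between compounds; % is set by controls: 0 for no effect and ±100 for the full control effect; nearly all actives have a fitted effect of over 35% in size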
Outline: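 USP1/UAF1 complex at 1 nM preincubated 15 min at room temperature with compound, then Ub-Rho substrate added at 150 nM final. Fluorescence (480/540 nm) read kinetically in 50 mM HEPES pH 7.8, 0.5 mM EDTA, 1 mM TCEP, 0.1 mg/ml BSA, 0.01% Tween-20.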

[16] = target: Glucocorticoid receptor (Homo sapiens) (UniProt P04150); assay: GR-EFC Redistribution (AID 451; calls by dose curve; note: potency is the fitted concentration of half-maximal effect); conditions: CHO-K1 GR-EFC translocation, beta-gal luminescence, 2 h
Outline: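 Translocation of GR-ED fusion to nuclear EA restores b-gal, read by luminescence after 1 h room-temperature detection. Engineered CHO-K1 biosensor cells, 1,000/well, exposed 2 h at 37 C to titrations up to 46 uM final.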

[17] = target: Cytochrome P450 2C19 (Homo sapiens) (UniProt P33261); assay: qHTS Assay for Inhibitors and Substrates of Cytochrome P450 2C19 (AID 899); conditions: recombinant CYP2C19, luciferin-H EGE luminescence; series mostly up to 57.1 µM; note: potency is the fitted concentration of half-maximal effect; nearly all actives have a fitted effect of over 60% in size
Outline: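 5nM enzyme + 10uM Luciferin-H EGE (=KM), 50mM KPO4; cpd pin-transferred, 10 min 37C; NADPH regen, 60 min 37C; stopped w/ luciferin detection reagent, 20 min; luminescence. Normalized to 57uM ketoconazole (AC100).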

[18] = target: Cytochrome P450 2C9 (Homo sapiens) (UniProt P11712); assay: qHTS Assay for Inhibitors and Substrates of Cytochrome P450 2C9 (AID 883); conditions: recombinant CYP2C9, luciferin-H luminescence, 60 min; series mostly up to 57.1 µM; note: % is set by controls: 0 for no effect and ±100 for the full control effect; nearly all actives have a fitted effect of over 60% in size
Outline: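 Inhibition of CYP2C9 is scored as loss of luminescence, with 57uM sulphaphenazole defining 100% inhibition. Substrate Luciferin-H is used at 100uM, equal to its KM; enzyme at 10nM in 25mM KPO4, 60 min at 37C with NADPH regeneration.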

[19] = measured here: cell count channel max response
[20] = measured here: lipid channel max response

Sequence of 3',5'-cyclic-AMP phosphodiesterase 4B (Homo sapiens) (Q07343 whole entry, looked up): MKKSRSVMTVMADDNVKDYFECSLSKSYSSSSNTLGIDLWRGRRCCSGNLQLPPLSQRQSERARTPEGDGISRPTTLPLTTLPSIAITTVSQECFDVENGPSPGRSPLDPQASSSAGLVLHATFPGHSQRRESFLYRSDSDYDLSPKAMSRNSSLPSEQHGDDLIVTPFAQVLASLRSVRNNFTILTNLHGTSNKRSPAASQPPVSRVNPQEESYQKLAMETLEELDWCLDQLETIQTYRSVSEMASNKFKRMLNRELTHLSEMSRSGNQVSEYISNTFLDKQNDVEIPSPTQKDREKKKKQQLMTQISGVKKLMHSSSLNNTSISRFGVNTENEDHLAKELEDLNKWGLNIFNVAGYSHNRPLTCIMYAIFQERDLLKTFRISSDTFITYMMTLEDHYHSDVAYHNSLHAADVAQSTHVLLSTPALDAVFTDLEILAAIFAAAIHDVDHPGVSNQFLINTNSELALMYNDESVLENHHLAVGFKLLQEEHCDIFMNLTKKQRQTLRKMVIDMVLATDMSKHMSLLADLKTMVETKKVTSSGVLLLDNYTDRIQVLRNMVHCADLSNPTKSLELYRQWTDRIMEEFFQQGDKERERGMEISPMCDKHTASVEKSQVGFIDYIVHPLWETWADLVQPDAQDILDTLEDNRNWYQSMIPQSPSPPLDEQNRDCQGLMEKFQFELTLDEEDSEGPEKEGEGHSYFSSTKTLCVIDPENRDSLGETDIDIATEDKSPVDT
Sequence of Ubiquitin carboxyl-terminal hydrolase 1 (Homo sapiens) (O94782 whole entry, looked up): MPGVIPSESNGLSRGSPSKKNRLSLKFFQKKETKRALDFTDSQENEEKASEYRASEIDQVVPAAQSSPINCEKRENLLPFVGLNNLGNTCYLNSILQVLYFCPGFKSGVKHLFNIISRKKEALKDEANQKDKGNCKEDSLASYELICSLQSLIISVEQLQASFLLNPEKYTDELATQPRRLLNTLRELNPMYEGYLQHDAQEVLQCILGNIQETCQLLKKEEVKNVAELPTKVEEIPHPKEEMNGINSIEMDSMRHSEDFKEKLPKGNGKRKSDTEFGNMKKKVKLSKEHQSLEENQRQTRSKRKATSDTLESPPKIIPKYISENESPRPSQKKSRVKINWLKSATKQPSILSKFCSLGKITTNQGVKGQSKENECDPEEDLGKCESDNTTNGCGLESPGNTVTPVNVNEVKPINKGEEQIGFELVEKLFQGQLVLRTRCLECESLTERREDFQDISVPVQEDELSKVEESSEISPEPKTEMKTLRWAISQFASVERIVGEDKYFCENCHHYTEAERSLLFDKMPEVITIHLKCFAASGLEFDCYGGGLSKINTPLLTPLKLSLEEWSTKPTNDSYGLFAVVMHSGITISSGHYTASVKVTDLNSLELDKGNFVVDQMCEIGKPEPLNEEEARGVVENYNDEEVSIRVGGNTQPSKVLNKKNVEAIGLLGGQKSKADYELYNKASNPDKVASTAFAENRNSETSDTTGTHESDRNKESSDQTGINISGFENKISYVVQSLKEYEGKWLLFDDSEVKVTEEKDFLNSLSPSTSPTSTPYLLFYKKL
Sequence of Glucocorticoid receptor (Homo sapiens) (P04150 whole entry, looked up, the tested form may be a part): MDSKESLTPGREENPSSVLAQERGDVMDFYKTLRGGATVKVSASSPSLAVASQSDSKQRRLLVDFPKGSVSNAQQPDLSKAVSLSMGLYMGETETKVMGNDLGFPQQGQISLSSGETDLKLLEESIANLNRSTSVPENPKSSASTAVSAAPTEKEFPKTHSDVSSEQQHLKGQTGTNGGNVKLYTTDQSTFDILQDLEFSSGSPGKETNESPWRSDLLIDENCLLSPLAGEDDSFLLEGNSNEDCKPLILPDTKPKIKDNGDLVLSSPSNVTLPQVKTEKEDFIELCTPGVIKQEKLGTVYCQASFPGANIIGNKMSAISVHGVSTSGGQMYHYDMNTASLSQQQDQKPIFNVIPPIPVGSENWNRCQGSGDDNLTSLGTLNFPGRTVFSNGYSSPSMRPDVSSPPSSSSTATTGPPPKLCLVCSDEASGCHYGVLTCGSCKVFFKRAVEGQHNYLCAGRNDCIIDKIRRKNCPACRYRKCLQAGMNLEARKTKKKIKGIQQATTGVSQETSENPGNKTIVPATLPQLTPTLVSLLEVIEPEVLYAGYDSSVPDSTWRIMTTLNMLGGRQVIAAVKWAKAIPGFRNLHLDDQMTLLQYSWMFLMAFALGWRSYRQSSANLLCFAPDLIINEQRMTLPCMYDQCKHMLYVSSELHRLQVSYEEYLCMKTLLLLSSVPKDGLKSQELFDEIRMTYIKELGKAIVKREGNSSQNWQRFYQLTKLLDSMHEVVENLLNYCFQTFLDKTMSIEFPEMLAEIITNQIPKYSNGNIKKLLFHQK
Sequence of Cytochrome P450 1A2 (Homo sapiens) (P05177 whole entry, looked up): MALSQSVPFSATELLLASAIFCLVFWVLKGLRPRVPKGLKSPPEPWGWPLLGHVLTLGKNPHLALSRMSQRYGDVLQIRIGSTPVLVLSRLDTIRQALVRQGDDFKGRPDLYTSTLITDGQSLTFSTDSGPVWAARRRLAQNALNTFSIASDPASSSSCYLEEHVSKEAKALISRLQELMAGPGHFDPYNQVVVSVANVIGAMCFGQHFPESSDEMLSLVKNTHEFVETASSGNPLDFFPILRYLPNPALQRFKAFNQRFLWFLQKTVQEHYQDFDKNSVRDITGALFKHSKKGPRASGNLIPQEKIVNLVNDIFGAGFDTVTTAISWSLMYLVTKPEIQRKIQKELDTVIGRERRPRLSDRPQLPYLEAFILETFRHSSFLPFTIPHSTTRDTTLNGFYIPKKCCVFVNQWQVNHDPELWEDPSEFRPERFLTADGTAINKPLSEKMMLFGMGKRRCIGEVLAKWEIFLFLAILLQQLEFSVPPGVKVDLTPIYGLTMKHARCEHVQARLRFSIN
Sequence of Cytochrome P450 3A4 (Homo sapiens) (P08684 whole entry, looked up): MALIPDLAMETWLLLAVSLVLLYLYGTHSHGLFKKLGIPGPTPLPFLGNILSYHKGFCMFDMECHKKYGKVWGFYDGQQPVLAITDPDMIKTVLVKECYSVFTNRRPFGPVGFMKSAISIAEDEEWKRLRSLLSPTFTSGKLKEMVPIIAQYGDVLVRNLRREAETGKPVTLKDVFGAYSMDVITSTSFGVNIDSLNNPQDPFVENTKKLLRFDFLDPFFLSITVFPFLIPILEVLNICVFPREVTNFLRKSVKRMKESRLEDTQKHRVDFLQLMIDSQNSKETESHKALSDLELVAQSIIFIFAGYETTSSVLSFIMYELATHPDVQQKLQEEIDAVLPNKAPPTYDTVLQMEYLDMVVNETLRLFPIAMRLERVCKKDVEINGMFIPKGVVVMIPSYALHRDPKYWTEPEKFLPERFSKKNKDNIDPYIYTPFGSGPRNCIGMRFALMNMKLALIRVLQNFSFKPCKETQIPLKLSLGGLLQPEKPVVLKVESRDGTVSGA
Sequence of Cytochrome P450 2D6 (Homo sapiens) (P10635 whole entry, looked up): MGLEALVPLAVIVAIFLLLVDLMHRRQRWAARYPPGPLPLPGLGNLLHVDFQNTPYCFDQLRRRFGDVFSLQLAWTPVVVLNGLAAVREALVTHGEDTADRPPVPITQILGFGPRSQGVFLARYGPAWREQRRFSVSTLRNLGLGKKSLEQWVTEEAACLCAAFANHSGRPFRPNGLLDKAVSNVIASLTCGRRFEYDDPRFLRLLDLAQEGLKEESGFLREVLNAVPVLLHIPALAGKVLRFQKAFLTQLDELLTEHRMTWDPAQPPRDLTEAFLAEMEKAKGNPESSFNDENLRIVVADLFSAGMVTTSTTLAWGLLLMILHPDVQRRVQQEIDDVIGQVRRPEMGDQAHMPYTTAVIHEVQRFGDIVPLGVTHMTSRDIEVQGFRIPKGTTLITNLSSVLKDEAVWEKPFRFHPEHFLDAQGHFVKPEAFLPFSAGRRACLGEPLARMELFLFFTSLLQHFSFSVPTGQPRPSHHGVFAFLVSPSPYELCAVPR
Sequence of Lysosomal acid glucosylceramidase (Homo sapiens) (P04062 whole entry, looked up): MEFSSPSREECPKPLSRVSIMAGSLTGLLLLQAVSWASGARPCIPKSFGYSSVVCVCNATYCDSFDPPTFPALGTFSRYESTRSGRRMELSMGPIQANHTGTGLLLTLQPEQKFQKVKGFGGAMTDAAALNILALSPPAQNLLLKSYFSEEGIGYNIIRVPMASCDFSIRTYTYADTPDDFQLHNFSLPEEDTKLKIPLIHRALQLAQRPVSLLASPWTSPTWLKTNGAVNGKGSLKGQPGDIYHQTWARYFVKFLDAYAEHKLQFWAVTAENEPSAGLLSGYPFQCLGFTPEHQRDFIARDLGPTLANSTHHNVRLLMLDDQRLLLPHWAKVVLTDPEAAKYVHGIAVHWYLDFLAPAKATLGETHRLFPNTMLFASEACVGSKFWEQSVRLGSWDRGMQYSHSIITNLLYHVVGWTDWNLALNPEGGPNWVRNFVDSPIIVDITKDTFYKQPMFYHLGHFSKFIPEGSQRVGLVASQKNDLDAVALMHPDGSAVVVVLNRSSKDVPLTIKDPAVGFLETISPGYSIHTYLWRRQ
Sequence of Cytochrome P450 2C9 (Homo sapiens) (P11712 whole entry, looked up): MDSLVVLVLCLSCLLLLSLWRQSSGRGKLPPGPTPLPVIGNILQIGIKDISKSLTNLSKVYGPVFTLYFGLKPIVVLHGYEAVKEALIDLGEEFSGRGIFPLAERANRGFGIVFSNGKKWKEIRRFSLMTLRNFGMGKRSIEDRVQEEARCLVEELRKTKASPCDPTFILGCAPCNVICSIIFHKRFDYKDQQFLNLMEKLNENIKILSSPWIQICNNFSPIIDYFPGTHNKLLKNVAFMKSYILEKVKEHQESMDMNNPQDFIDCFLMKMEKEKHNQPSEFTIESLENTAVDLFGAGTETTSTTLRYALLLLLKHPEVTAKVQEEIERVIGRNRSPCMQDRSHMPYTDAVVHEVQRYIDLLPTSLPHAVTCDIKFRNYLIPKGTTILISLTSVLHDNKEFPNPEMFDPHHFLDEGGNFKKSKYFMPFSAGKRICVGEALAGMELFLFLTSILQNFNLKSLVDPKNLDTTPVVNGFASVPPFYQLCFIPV

CS(=O)(=O)N1CCC2(CC1)CN(c1ccncc1)C2
-19.4%: max response [8, 19]
-21.8%: max response [8, 20]
inactive: Potency [1] > 11.4 µM | activity change, negative = inhibition [2] -2.13% | Potency [3] | activity change, negative = inhibition [4] -17.7% | activity, negative = inhibition [5] -0.0709% | outcome [6] | Potency [7] | activity change, negative = inhibition [8] 4.12% | Potency [9]

CC(=O)NCCNc1nc(-c2ccccc2C(F)(F)F)nc2ccccc12
11.9%: max response [8, 19]
23%: max response [8, 20]
active: Potency [3] 15.8 µM | Potency [12] 3.98 µM
inactive: Potency [1] > 11.4 µM | activity change, negative = inhibition [2] 3.94% | activity, negative = inhibition [5] -7.86% | Potency [10] > 46 µM | outcome [6] | Potency [7] | Potency [11] | outcome [13] | outcome [14] | activity change, negative = inhibition [8] 9.13% | Potency [15] | Potency [9]

O=C(c1ccco1)N1CCC[C@@]2(CCN(c3ccccc3)C2)C1
active: Potency [3] 7.94 µM | Potency [17] 5.01 µM
inactive: Potency [1] > 11.4 µM | activity change, negative = inhibition [2] -8.72% | activity change, negative = inhibition [4] -13.1% | activity, negative = inhibition [5] -4.84% | Potency [16] > 46 µM | Potency [7] | Potency [11] | activity change, negative = inhibition [8] -7.59% | Potency [9]
4.34%: max response [8, 20]
11.4%: max response [8, 19]

CN(C)Cc1ccccc1-c1cc(NC2CC2)ncn1
13%: max response [8, 19]
22.4%: max response [8, 20]
active: Potency [3] 12.6 µM | Potency [12] 0.0398 µM
inactive: Potency [1] > 11.4 µM | activity change, negative = inhibition [2] -5.78% | activity, negative = inhibition [5] 12.3% | Potency [10] > 46 µM | Potency [16] > 46 µM | outcome [6] | activity change, negative = inhibition [18] 5.15% [at 2.29 µM] | Potency [11] | outcome [13] | outcome [14] | activity change, negative = inhibition [8] 8.29% | Potency [15] | Potency [9]

c1nc(NC2CCNCC2)c2cc(-c3ccc4c(c3)OCO4)ccc2n1
active: Potency [3] 12.6 µM
inactive: Potency [1] > 11.4 µM | activity change, negative = inhibition [2] 7.44% | activity change, negative = inhibition [4] 15.7% | activity, negative = inhibition [5] 2.23% | outcome [6] | Potency [7] | Potency [11] | outcome [13] | outcome [14] | activity change, negative = inhibition [8] 6.44% | Potency [15] | Potency [9]
1.52%: max response [8, 19]
6.41%: max response [8, 20]

COCC(=O)N1CCC[C@@]2(CCN(Cc3ccccc3)C2)C1
inactive: Potency [1] > 11.4 µM | activity change, negative = inhibition [2] -0.884% | Potency [3] | activity change, negative = inhibition [4] 19.9% | activity, negative = inhibition [5] 7.86% | outcome [6] | Potency [7] | Potency [11] | activity change, negative = inhibition [8] 4% | Potency [9]
6.62%: max response [8, 19]
active: Potency [12] 6.31 µM
13.4%: max response [8, 20]

Source: PubChem BioAssay (NCATS)
